A short description of experiment [1]: A CellTox Green Cytotoxicity Assay to monitor cytotoxicity in HEK293 cells - 24 hour (AID 1224875). Further: series mostly up to about 77 µM; nearly all actives have a fitted effect of over 45% in size. Summed up: (§1)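 Each value comes from one timepoint of a single continuous run in which HEK293 cells with CellTox Green were exposed to compound for up to 40 h at 37 C, dye fluorescence rising with cell death.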
The nature of experiment [2]: A CellTox Green Cytotoxicity Assay to monitor cytotoxicity in HepG2 cells - 16 hour (AID 1224876). Further: nearly all actives have a fitted effect of over 45% in size. Further: potency means the concentration at half of the fitted maximal effect. Summed up:
(§2)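 Continuous culture of HepG2 cells with a membrane-impermeant DNA dye; rising fluorescence marks dead cells. Compound exposure lasted up to 40 h at 37 C, with reads every 8 h from 0 h.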

Experiment [3] is described as follows: qHTS RealTime-Glo MT Cell Viability Assay in HepG2 cells - 32 hour (AID 1224877). Further: nearly all actives have a fitted effect of over 55% in size. An outline of the steps:
(§3)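 qHTS, HepG2, 600 cells/well, RealTime-Glo (NanoLuc + prosubstrate) added with cells; 5 h preincubation; DMSO compound addition; 37 C; luminescence at 0/8/16/24/32/40 h.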

The nature of experiment [4]: A CellTox Green Cytotoxicity Assay to monitor cytotoxicity in HepG2 cells - 24 hour (AID 1224878). Further: nearly all actives have a fitted effect of over 45% in size. Further: potency means the concentration at half of the fitted maximal effect. An outline of the steps:
as §2

Experiment [5] in a line: A CellTox Green Cytotoxicity Assay to monitor cytotoxicity in HepG2 cells - 40 hour (AID 1224879). Further: nearly all actives have a fitted effect of over 40% in size. Further: potency means the concentration at half of the fitted maximal effect. Summed up: as §2
A short description of experiment [6]: qHTS RealTime-Glo MT Cell Viability Assay in HEK293 cells - 0 hour (AID 1224880). Further: top concentration of the series differs between compounds; nearly all actives have a fitted effect of over 45% in size. An outline of the steps: (§4)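 qHTS format; HEK293 cells with NanoLuc/prosubstrate reagent, 37 C/5% CO2 for 5 h pre-dosing; compounds 23 nL in DMSO; luminescence at each time point reflects viable cells.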
Experiment [7] in a line: A CellTox Green Cytotoxicity Assay to monitor cytotoxicity in HEK293 cells - 32 hour (AID 1224881). Further: nearly all actives have a fitted effect of over 40% in size. Further: potency means the concentration at half of the fitted maximal effect. An outline of the steps:
as §1

Experiment [8] is described as follows: A CellTox Green Cytotoxicity Assay to monitor cytotoxicity in HepG2 cells - 0 hour (AID 1224882). Further: nearly all actives have a fitted effect of over 35% in size. Further: potency means the concentration at half of the fitted maximal effect. Summed up: as §2
Experiment [9] can be described thus: A CellTox Green Cytotoxicity Assay to monitor cytotoxicity in HepG2 cells - 32 hour (AID 1224883). Further: nearly all actives have a fitted effect of over 50% in size. Further: potency means the concentration at half of the fitted maximal effect. Summed up: as §2
A short description of experiment [10]: A CellTox Green Cytotoxicity Assay to monitor cytotoxicity in HEK293 cells - 8 hour (AID 1224884). Further: nearly all actives have a fitted effect of over 35% in size. Further: potency means the concentration at half of the fitted maximal effect. An outline of the steps:
as §1

The nature of experiment [11]: qHTS RealTime-Glo MT Cell Viability Assay in HepG2 cells - 16 hour (AID 1224885). Further: nearly all actives have a fitted effect of over 50% in size. Summed up: as §3
The nature of experiment [12]: qHTS RealTime-Glo MT Cell Viability Assay in HEK293 cells - 24 hour (AID 1224886). Further: top concentration of the series differs between compounds; nearly all actives have a fitted effect of over 50% in size. An outline of the steps:
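Assay medium contained NanoLuc luciferase plus cell-permeant prosubstrate, added with HEK293 cells at 600 cells/well. After 5 h at 37 C/5% CO2 compounds were added; plates stayed at 37 C for 40 h with serial luminescence reads.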

The nature of experiment [13]: qHTS RealTime-Glo MT Cell Viability Assay in HEK293 cells - 8 hour (AID 1224887). Further: top concentration of the series differs between compounds; nearly all actives have a fitted effect of over 50% in size. An outline of the steps:
as §4

A short description of experiment [14]: A CellTox Green Cytotoxicity Assay to monitor cytotoxicity in HEK293 cells - 16 hour (AID 1224888). Further: nearly all actives have a fitted effect of over 35% in size. An outline of the steps:
as §1

Experiment [15] in a line: qHTS RealTime-Glo MT Cell Viability Assay in HepG2 cells - 0 hour (AID 1224889). Further: nearly all actives have a fitted effect of over 50% in size. An outline of the steps: as §3
Experiment [16] can be described thus: qHTS assay to identify small molecule antagonists of the estrogen receptor alpha (ER-alpha) signaling pathway using the BG1 cell line in the presence of 0.1 nM 17-beta-estradiol - cell viability counter screen (AID 1259241). Further: nearly all actives have a fitted effect of over 40% in size. An outline of the steps: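 Measures cytotoxicity alongside the ER-alpha antagonist readout: VM7Luc4E2 cells, charcoal-stripped serum, 0.1 nM 17beta-estradiol final, 22 hr compound incubation at 37C, CellTiter-Fluor fluorescence.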

A short description of experiment [17]: qHTS assay to identify small molecule antagonists of the androgen receptor (AR) signaling pathway using the MDA cell line in the presence of 0.5 nM R1881 - cell viability counter screen (AID 1259242). Further: nearly all actives have a fitted effect of over 45% in size. Summed up:
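Fluorescence from CellTiter-Fluor, which reports protease activity of live cells, was read 30 min after reagent addition to MDA-kb2 cells that had been incubated 16 hr with compound and 0.5 nM R1881.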

A short description of experiment [18]: qHTS RealTime-Glo MT Cell Viability Assay in HEK293 cells - 40 hour (AID 1224874). Further: nearly all actives have a fitted effect of over 50% in size. Conditions: RealTime-Glo luminescence; max response: stronger effect = lower value. An outline of the steps:
as §4

Experiment [19] is described as follows: A CellTox Green Cytotoxicity Assay to monitor cytotoxicity in HepG2 cells - 8 hour (AID 1224890). Further: nearly all actives have a fitted effect of over 45% in size. Further: potency means the concentration at half of the fitted maximal effect. An outline of the steps: as §2
The target in experiment [20] is Androgen receptor (Homo sapiens) (UniProt P10275). As to the kind of experiment: qHTS assay to identify small molecule antagonists of the androgen receptor (AR) signaling pathway using the MDA cell line in the presence of 0.5 nM R1881 (AID 1259243). Further: nearly all actives have a fitted effect of over 50% in size. An outline of the steps:
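Inhibition of R1881 (0.5 nM final) induced reporter signal was measured in human MDA-kb2 cells; note the MMTV promoter also responds to GR. Exposure lasted 16 hr at 37C.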

Several values for one entry are separate records, joined by “and”; a condition that tells them apart may be missing. Equal entries are not always repeated. Results filed as inconclusive are left out. Some compounds were tested as several samples or in several runs, with calls that do not always agree. Activity calls are given as the source filed them. The call rests on the fitted dose curve; in most records, active means well fitted curve in the direction sought with a large enough effect in the repeat runs; inconclusive means weak or mixed curves; inactive means no such curve, though single readings can be large; an effect the other way counts as inactive or inconclusive.

Results on 13 molecules are retold here after PubChem BioAssay (Tox21).
On the % scale 0 is the no-effect control and ±100 the full control effect.

Androgen receptor (Homo sapiens), sequence (P10275 whole entry, looked up): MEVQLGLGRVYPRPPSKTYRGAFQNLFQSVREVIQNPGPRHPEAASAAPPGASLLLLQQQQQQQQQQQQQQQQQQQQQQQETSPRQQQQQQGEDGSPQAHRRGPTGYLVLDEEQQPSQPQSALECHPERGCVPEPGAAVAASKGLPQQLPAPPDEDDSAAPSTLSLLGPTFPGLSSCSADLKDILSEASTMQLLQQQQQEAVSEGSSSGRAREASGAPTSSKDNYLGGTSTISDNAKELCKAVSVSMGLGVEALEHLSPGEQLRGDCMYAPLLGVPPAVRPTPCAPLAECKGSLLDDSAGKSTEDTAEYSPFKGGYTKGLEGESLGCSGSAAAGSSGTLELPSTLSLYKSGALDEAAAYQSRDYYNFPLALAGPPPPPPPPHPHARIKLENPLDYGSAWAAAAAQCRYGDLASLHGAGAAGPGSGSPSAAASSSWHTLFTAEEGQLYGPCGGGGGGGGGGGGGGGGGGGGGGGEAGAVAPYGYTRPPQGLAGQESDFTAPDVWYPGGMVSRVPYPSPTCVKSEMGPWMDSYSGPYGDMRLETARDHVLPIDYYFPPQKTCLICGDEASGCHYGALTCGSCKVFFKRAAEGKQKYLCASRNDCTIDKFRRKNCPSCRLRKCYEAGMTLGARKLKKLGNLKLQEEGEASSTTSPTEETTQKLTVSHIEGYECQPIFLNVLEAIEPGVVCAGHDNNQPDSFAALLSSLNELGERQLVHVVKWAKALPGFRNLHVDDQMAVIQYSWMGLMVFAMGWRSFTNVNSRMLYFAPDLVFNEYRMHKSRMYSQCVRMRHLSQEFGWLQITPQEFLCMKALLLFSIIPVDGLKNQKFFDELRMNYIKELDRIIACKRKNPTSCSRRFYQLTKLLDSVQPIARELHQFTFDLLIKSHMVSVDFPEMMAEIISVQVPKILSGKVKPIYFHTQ

As to `O=S(=O)(c1ccc(Cl)cc1)c1cc(Cl)c(Cl)cc1Cl`, the Potency result in experiment [1], in [2], in [4], in experiment [5], in experiment [7] and in [8] was “inactive” throughout. In addition, the Potency entry in experiment [9], in [10], in [12], in [14] and in experiment [16] was “inactive” in each case. Moreover, the molecule was classed as inactive in experiment [3], in experiment [6], in experiment [11], in experiment [13], in [15] and in [17].
In the case of `CN(C)CCO`, the max response in experiment [18] was -6.53% (inactive) and -6.4% (inactive). Further, the Potency result in experiment [1], in experiment [2], in [4], in [5], in experiment [7] and in experiment [8] was “inactive” each time. In addition, the Potency entry in experiment [9], in experiment [10], in [12], in experiment [14] and in experiment [16] was “inactive” each time. Moreover, the call in [3], in [6], in [11], in experiment [13], in experiment [15] and in experiment [17] was inactive.
As for `CCC(C)(CC)c1cc(NC(=O)c2c(OC)cccc2OC)on1`, the Potency entry in experiment [1], in [2], in [4], in [5], in [7] and in experiment [8] was “inactive” in each case. Further, the Potency result in experiment [9], in experiment [10], in experiment [12], in experiment [14], in [19] and in experiment [16] was “inactive” in each case. In addition, the molecule was classed as inactive in experiment [3], in [6], in [11], in [13], in [15] and in experiment [17].
For the molecule `Cc1ccccc1O`, the max response in experiment [18] is 2.91% (inactive) and -0.867% (inactive). In addition, the Potency entry in experiment [1], in experiment [2], in [4], in experiment [5], in [7] and in experiment [8] was “inactive” in each case. Also, the Potency entry in experiment [9], in experiment [10], in [12], in experiment [14] and in experiment [16] was “inactive” each time. For the same molecule, the molecule was called inactive in [3], in experiment [6], in experiment [11], in experiment [13], in experiment [15] and in experiment [17].
Turning to `CC(C)OC(=O)Nc1cccc(Cl)c1`, in experiment [18], the max response was -5.94% (inactive) and -18% (inactive). The Potency entry in experiment [1], in experiment [2], in experiment [4], in experiment [5], in [7] and in experiment [8] was “inactive” throughout. Also, the Potency result in [9], in experiment [10], in [12], in experiment [14], in [19] and in [16] was “inactive” throughout. The call in [3], in experiment [6], in experiment [11], in [15] and in experiment [17] was inactive.
Take `CN(C)N=O`: the max response in experiment [18] was 7.51% (inactive) and -1.45% (inactive). In addition, the Potency entry in [1], in experiment [2], in experiment [4], in [5], in experiment [7] and in [8] was “inactive” in each case. Further, the Potency entry in experiment [9], in experiment [10], in [12], in [14] and in [16] was “inactive” each time. For the same molecule, the molecule was classed as inactive in experiment [3], in [6], in [11], in [13], in [15] and in [17].
Turning to `Nc1c(Cl)c(Cl)nc(C(=O)O)c1Cl`, the max response in [18] was 19.5% (inactive) and -5.11% (inactive) and 22.8% (inactive). The Potency entry in [1], in experiment [2], in [4], in [5], in experiment [7] and in experiment [8] was “inactive” in each case. The Potency result in experiment [9], in [10], in experiment [12], in experiment [14] and in experiment [16] was “inactive” in each case. The molecule was called inactive in [3], in [6], in experiment [11], in experiment [13], in experiment [15] and in experiment [17].
Turning to `O=NN1CCCCCCC1`, the max response in [18] is 6.51% (inactive) and -7.12% (inactive). Moreover, the Potency result in [1], in experiment [2], in experiment [4], in experiment [5], in experiment [7] and in experiment [8] was “inactive” in each case. Moreover, the Potency entry in experiment [9], in [10], in [12], in [14] and in experiment [16] was “inactive” in each case. Moreover, the call in [3], in experiment [6], in experiment [11], in experiment [13], in experiment [15] and in experiment [17] was inactive.
As to `C1CN2CCN1CC2`, in experiment [18], the max response was 1.08% (inactive) and 21.8% (inactive). For the same molecule, the Potency entry in [2] was “inactive and 21.9 µM (active)”; in experiment [4], “inactive and 21.9 µM (active)”; in experiment [5] it was “inactive and 21.9 µM (active)”; in experiment [7] it was “inactive and 21.9 µM (active)”; in [8], “inactive and 21.9 µM (active)”; in [9], “inactive and 21.9 µM (active)”. Further, the Potency result in [10] was “inactive and 21.9 µM (active)”. For the same molecule, the outcome in experiment [3], in [6], in experiment [11], in experiment [13], in [15] and in experiment [17] was inactive. For the same molecule, the Potency result in experiment [12] and in [16] was “inactive” in each case.
Take `C=CCO`: the max response in [18] was 4.57% (inactive) and 0.311% (inactive). For the same molecule, the Potency result is “inactive and 24.5 µM (active)” in experiment [2]; “inactive and 24.5 µM (active)” in experiment [4]; “inactive and 24.5 µM (active)” in experiment [5]; “inactive and 38.9 µM (active)” in experiment [7]; “inactive and 38.9 µM (active)” in experiment [8]; “inactive and 24.5 µM (active)” in [9]. The Potency entry in experiment [10] was “inactive and 27.5 µM (active)”; in experiment [19], “inactive and 27.5 µM (active)”. Also, the result in experiment [3], in [6], in experiment [11], in experiment [13], in experiment [15] and in [17] was inactive. For the same molecule, the Potency entry in [12] and in [16] was “inactive” each time.
`c1cc2c3c(cccc3c1)CC2`: in experiment [18], the max response was 0.321% (inactive) and -19.1% (inactive). Further, the Potency result in [2], in experiment [4], in experiment [5], in experiment [8], in experiment [9] and in experiment [12] was “inactive” each time. Also, the Potency entry in experiment [16] and in experiment [20] was “inactive” in each case. For the same molecule, the call in experiment [3], in experiment [6], in experiment [11], in [13], in [15] and in experiment [17] was inactive. Also, the Potency entry was “inactive and 49 µM (active)” in [7]; “inactive and 49 µM (active)” in experiment [10].
As for `CCCN(CCC)c1c([N+](=O)[O-])cc(C(F)(F)F)cc1[N+](=O)[O-]`, the max response in [18] is -12.8% (inactive) and 1.59% (inactive). For the same molecule, the Potency result in [2], in experiment [4], in experiment [5], in experiment [8], in [9] and in experiment [12] was “inactive” each time. In addition, the Potency entry in experiment [14], in [16] and in [20] was “inactive” in each case. The call in [3], in experiment [6], in experiment [11], in experiment [15] and in experiment [17] was inactive. Besides, the Potency in experiment [7] is 1.55 µM (active) and inactive; in experiment [10] it was 1.23 µM (active) and inactive.
For the molecule `CNC(=O)Oc1ccccc1OC(C)C`, the max response in [18] was 0.581% (inactive) and -1.94% (inactive). Further, the Potency result in [1], in experiment [2], in experiment [4], in experiment [5], in experiment [7] and in experiment [8] was “inactive” each time. For the same molecule, the Potency result in [9], in experiment [10], in [12], in experiment [14] and in [16] was “inactive” in each case. Also, the call in experiment [3], in [6], in experiment [11], in [13], in experiment [15] and in experiment [17] was inactive.
